Assay results from PubChem BioAssay (NCATS).
“And” between values parts separate entries of the source, which are not always exact repeats. Identical values can stand only once. Records with an inconclusive call do not appear. The source made the active and inactive calls. Unless noted, calls follow the shape of the dose curve; as a rule, active = well fitted curve in either direction with a large enough effect (not every such curve was filed as active); inconclusive = small, poorly fitted or top-dose-only effect, or another doubt; inactive = flat fitted curve, though single readings scatter.

How the values were obtained:
[1] = Stat Signaling Pathway (AID 446); conditions: ME-180 SIE beta-lactamase reporter, IL-6 stimulated, 5 h; at 38 µM (top of the series) unless noted;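 also: ME-180 cervical cancer cells given 40 pM IL-6 alongside compound; SIE-controlled beta-lactamase reporter measured as 460/530 nm FRET emission ratio; % is scaled to controls: 0 for no effect and ±100 for the full control effect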
Outline: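 Reporter line: ME-180 cervical carcinoma, SIE-beta-lactamase. Treatment: compound with 40 pM IL-6, 5 hrs, 37 C, in low-serum OPTI-MEM with 10 mM HEPES pH 7.3. Detection: 460/530 nm fluorescence.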

[2] = target: Glucocorticoid receptor (Homo sapiens) (UniProt P04150); test: GR-GFP Redistribution (AID 450;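 active = compounds whose dose series gives a full or clear partial fitted curve of increased nuclear translocation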; also: potency is read from the fitted curve at half-maximal effect); conditions: U2OS GR-GFP nuclear translocation, laser cytometry, 2 h
Glucocorticoid receptor (Homo sapiens), sequence (P04150 whole entry, looked up, the tested form may be a part): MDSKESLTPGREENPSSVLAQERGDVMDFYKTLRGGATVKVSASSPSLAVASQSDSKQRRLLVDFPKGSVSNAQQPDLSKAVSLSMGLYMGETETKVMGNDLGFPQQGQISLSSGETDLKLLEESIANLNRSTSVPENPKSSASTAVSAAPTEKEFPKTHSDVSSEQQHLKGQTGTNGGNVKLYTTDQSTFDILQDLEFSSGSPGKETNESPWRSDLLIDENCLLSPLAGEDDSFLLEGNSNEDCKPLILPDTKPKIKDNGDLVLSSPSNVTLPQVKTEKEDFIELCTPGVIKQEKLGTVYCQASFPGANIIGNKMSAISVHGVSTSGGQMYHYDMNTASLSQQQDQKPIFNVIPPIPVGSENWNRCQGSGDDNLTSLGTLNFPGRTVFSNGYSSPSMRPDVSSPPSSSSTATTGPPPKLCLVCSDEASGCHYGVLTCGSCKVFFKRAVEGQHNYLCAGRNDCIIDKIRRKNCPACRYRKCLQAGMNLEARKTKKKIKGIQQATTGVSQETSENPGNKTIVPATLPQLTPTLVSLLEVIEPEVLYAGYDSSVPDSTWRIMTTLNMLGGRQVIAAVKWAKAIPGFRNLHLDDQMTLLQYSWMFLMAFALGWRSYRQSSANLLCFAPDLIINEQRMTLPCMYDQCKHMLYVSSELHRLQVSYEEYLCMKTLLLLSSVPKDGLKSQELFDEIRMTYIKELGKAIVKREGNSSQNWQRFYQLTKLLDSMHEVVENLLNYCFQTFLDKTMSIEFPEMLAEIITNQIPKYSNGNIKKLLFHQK

[3] = target: Glucocorticoid receptor (Homo sapiens) (UniProt P04150); test: GR-EFC Redistribution (AID 451; calls by dose curve; also: potency is read from the fitted curve at half-maximal effect); conditions: CHO-K1 GR-EFC translocation, beta-gal luminescence, 2 h
Outline: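 CHO-K1 cells expressing nuclear EA and GR-ED fragments of b-gal; compounds titrated up to 46 uM final, 2 h at 37 C. GR nuclear translocation read as complemented b-gal luminescence after 1 h RT detection.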

[4] = target: 3',5'-cyclic-AMP phosphodiesterase 4B (Homo sapiens) (UniProt Q07343); test: qHTS Assay for Inhibitors of PDE-IV (AID 607; active = well fitted activation curve with a large enough effect in the main read-out, with a control signal flat, not every such curve was filed as active; also: % of control where 0% means no effect)
3',5'-cyclic-AMP phosphodiesterase 4B (Homo sapiens), sequence (Q07343 whole entry, looked up): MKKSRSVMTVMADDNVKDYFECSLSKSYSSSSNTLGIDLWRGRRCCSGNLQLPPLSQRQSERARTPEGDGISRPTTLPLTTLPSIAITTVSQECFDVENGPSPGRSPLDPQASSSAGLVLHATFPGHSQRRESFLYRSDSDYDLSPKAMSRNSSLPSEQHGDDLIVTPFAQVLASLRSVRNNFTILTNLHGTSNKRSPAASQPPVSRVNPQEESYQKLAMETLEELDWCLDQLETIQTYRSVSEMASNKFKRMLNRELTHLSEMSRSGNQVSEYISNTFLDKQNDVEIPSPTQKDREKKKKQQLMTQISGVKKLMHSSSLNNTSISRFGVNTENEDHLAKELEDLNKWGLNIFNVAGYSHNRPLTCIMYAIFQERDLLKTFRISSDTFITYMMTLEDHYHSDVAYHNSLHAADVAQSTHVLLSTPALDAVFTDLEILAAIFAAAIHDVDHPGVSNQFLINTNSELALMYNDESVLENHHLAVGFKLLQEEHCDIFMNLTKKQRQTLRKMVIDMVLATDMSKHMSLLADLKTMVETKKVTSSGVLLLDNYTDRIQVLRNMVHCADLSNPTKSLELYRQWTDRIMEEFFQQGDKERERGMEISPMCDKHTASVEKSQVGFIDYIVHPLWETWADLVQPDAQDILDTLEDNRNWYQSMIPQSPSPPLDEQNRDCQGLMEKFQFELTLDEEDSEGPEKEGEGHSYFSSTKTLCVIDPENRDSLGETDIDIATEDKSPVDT
Outline: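 Cell-based read-out of cAMP via a modified cyclic nucleotide-gated channel and membrane potential dye (535/590 nm) in HEK293 cells expressing PDE4 endogenously. Compounds tested up to 22.9 uM final; 100 uM RO 20-1724 reference.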

[5] = target: Mitogen-activated protein kinase 10 (Mus musculus) (UniProt Q61831); test: JNK3 AlphaScreen Assay (AID 530);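 also: kinase came from lysate of stimulated human HepG2 cells; signal reports phosphorylation of biotinylated GST-cJun 1-79 at Ser73 with 10 µM ATP; % is scaled to controls: 0 for no effect and ±100 for the full control effect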
Outline: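 Pre-activated (IL-1β/TNFα) JNK3 in HepG2 lysates phosphorylates biotin-GST-cJun(1-79), 10 uM ATP; anti-phospho-cJun(Ser73) AlphaScreen read at room temperature, pH 7.6 Tris buffer. Compounds pre-incubated 15 min as titrations.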

[6] = Cell Viability - N2a (AID 540; active = well fitted curve in the direction sought with a large enough effect; an effect the other way counts as inactive or inconclusive;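 also: plate controls were DMSO alone for no effect and tamoxifen control for full effect; nearly all actives have a fitted effect of over 45% in size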)
Outline: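 Mouse neuroblastoma N2a cells, 1500/well, exposed to compounds 40 h at 37 °C in complete medium. Viability measured as cellular ATP by CellTiter-Glo luminescence; AC50 from Hill fits of concentration-response.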

[7] = Cell Viability - NIH 3T3 (AID 541; active = well fitted curve in the direction sought with a large enough effect; an effect the other way counts as inactive or inconclusive;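 also: plate controls were DMSO alone for no effect and tamoxifen positive control for full effect; nearly all actives have a fitted effect of over 25% in size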)
Outline: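 Mouse NIH 3T3 fibroblasts, 1000 cells/well, rested 5 hr at 37 °C, then exposed to compound for 40 hr at 37 °C in complete medium. Viability read as intracellular ATP by CellTiter-Glo luminescence; AC50 from Hill-equation fits of concentration-response data.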

[8] = Cell Viability - HUV-EC-C (AID 542; active = well fitted curve in the direction sought with a large enough effect; an effect the other way counts as inactive or inconclusive; also: % is scaled to controls: 0 for no effect and ±100 for the full control effect; nearly all actives have a fitted effect of over 35% in size)
Outline: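 HUV-EC-C human vascular endothelial cells, 1000/well, exposed to compound for 40 hr at 37 °C in complete medium. Intracellular ATP was read by CellTiter-Glo luminescence. AC50 came from Hill-equation fits of concentration-response data.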

[9] = Cell Viability - H-4-II-E (AID 543; active = well fitted curve in the direction sought with a large enough effect; an effect the other way counts as inactive or inconclusive; also: % is scaled to controls: 0 for no effect and ±100 for the full control effect; nearly all actives have a fitted effect of over 35% in size)
Outline: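 Rat hepatoma H-4-II-E cells, 1500 per well, treated 40 h at 37 °C in complete medium. Cellular ATP read by CellTiter-Glo luminescence; AC50 from Hill fits of concentration-response.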

[10] = Cell Viability - SH-SY5Y (AID 544; active = well fitted curve in the direction sought with a large enough effect; an effect the other way counts as inactive or inconclusive;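 also: 0% = DMSO alone and -100% = 100 µM tamoxifen; nearly all actives have a fitted effect of over 55% in size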)
Outline: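 SH-SY5Y human neuroblastoma cells (1500/well) incubated 5 h, then compound-treated 40 h at 37 °C in complete medium. Viability read as intracellular ATP by CellTiter-Glo luminescence after 20 min; AC50 from Hill-equation fits of qHTS concentration-response.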

[11] = Cell Viability - Renal Proximal Tubule (AID 545; active = well fitted curve in the direction sought with a large enough effect; an effect the other way counts as inactive or inconclusive;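 also: 0% = DMSO only and -100% = 100 µM tamoxifen; nearly all actives have a fitted effect of over 40% in size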)
Outline: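 In this qHTS format, normal rat kidney-derived proximal tubule cells in complete culture medium receive compound titrations, then sit 40 hours at 37 °C before luciferase-based ATP quantitation; potency is reported as AC50 from concentration-response curves.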

[12] = Cell Viability - Mesenchymal (AID 546; active = well fitted curve in the direction sought with a large enough effect; an effect the other way counts as inactive or inconclusive;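 also: cells exposed to compound for 40 hours before reading; 0% = DMSO only and -100% = 100 µM tamoxifen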)
Outline: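 Human kidney mesenchymal cells from normal renal glomeruli, 1000 cells/well, rested 5 hr at 37 °C, then treated 40 hr at 37 °C in complete medium. Cellular ATP read by CellTiter-Glo luminescence; AC50 from Hill-equation fits.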

[13] = Cellular Toxicity (caspase-3) HepG2 (AID 654; active = well fitted curve in the direction sought with a large enough effect; an effect the other way counts as inactive or inconclusive;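 also: cells exposed to compound for 16 hours before reading; 0% = DMSO alone and 100% = caspase signal from 100 µM tamoxifen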)
Outline: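 HepG2 cells (1500/well) were treated 16 h at 37 °C in complete medium, then caspase 3/7 activity was read by Caspase-Glo luminescence. Data were normalized to DMSO and 100 uM tamoxifen; AC50 came from Hill-equation fits of qHTS concentration-response.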

[14] = Cellular Toxicity (caspase-3) Jurkat (AID 655; active = well fitted curve in the direction sought with a large enough effect; an effect the other way counts as inactive or inconclusive;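 also: cells exposed to compound for 16 h at 37 °C before reading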)
Outline: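 qHTS in human Jurkat T-cell leukemia line: 16 hr compound treatment at 37 °C, caspase-3/7 activity measured by Caspase-Glo luminescence. AC50 derived from Hill equation.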

[15] = Cellular Toxicity (caspase-3) HUV-EC-C (AID 656; active = well fitted curve in the direction sought with a large enough effect; an effect the other way counts as inactive or inconclusive;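 also: 0% = DMSO basal and 100% = 100 µM tamoxifen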)
Outline: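 Concentration-dependent caspase 3/7 induction was assessed in HUV-EC-C cells exposed for 16 hours. Data scaled between DMSO and tamoxifen (100 uM) controls.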

[16] = Cellular Toxicity (caspase-3) SHSY5Y (AID 657; active = well fitted curve in the direction sought with a large enough effect; an effect the other way counts as inactive or inconclusive)
Outline: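 Readout: caspase-cleaved peptide-aminoluciferin substrate driving luciferase light in SH-SY5Y neuroblastoma cells after 16 h treatment. Response normalized to DMSO and 10 uM staurosporine controls.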

[17] = Cellular Toxicity (caspase-3) BJ (AID 658; active = well fitted curve in the direction sought with a large enough effect; an effect the other way counts as inactive or inconclusive;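 also: 0% = DMSO basal and 100% = 10 µM staurosporine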)
Outline: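 BJ human foreskin fibroblasts, 1000 cells/well, treated 16 hours at 37 °C in complete medium; caspase 3/7 activity by Caspase-Glo luminescence after 1 hr at room temperature. Normalized to DMSO and 10 uM staurosporine; AC50 from Hill fits.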

[18] = Cellular Toxicity (caspase-3) MRC-5 (AID 659; active = well fitted curve in the direction sought with a large enough effect; an effect the other way counts as inactive or inconclusive;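 also: 0% = DMSO basal and 100% = 10 µM staurosporine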)
Outline: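 MRC-5 human normal lung fibroblasts, 1500 cells/well, treated 16 h at 37 °C in complete medium. Caspase 3/7 measured by Caspase-Glo luminescence after 1 h at room temperature. Normalized to DMSO and 10 uM staurosporine; AC50 from Hill fit.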

[19] = Cellular Toxicity (caspase-3) Mesangial (AID 660; active = well fitted curve in the direction sought with a large enough effect; an effect the other way counts as inactive or inconclusive;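 also: cells exposed to compound for 16 h before the caspase read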)
Outline: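 Human renal glomerular mesangial cells, 1000/well, 5 h at 37 C before 16 h compound treatment. Caspase-Glo 3/7 luminescence after 20 min; normalized to DMSO and 100 uM tamoxifen, AC50 from Hill fit.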

[20] = Cellular Toxicity (caspase-3) SK-N-SH (AID 661; active = well fitted curve in the direction sought with a large enough effect; an effect the other way counts as inactive or inconclusive;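 also: 0% = DMSO basal and 100% = 10 µM staurosporine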)
Outline: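 Human SK-N-SH neuroblastoma cells, 1500/well, were exposed to compounds for 16 hours at 37 °C. Caspase-Glo 3/7 luminescence was normalized to DMSO (basal) and 10 uM staurosporine (100%), and AC50 came from a Hill fit.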

O=C(O)c1ccccc1Nc1ccccc1
inactive: activity, negative = inhibition [1] -15.6% | Potency [2] > 46 µM | Potency [3] > 46 µM | Potency [4]

C[N+](C)(C)CC=O
inactive: activity, negative = inhibition [1] 17.9% | Potency [2] > 46 µM | Potency [3] > 46 µM | Potency [4]

S=C(S)N1CCCC1
inactive: activity, negative = inhibition [1] 7.91% | Potency [2] > 46 µM | Potency [3] > 46 µM | outcome [5] | Potency [4]

CNC(=O)c1cc2c(cn1)[nH]c1ccccc12
inactive: activity, negative = inhibition [1] 31.1% | Potency [2] > 46 µM | Potency [3] > 46 µM | Potency [4]

Nn1nnc2ccccc21
inactive: activity, negative = inhibition [1] 9.14% | Potency [2] > 46 µM | Potency [3] > 46 µM | Potency [4]

O=C(O)c1cc2cc(F)ccc2[nH]1
inactive: activity, negative = inhibition [1] -0.809% [at 17.2 µM] | Potency [2] > 46 µM and > 20.6 µM | Potency [3] > 46 µM | outcome [5] | Potency [4]

CC(=O)NCCc1c[nH]c2ccc(O)cc12
inactive: activity, negative = inhibition [1] -51.8% | Potency [2] > 46 µM | Potency [3] > 46 µM | outcome [5] | Potency [4]

NC(=O)c1ccccc1
inactive: activity, negative = inhibition [1] -35.6% | Potency [2] > 46 µM | Potency [3] > 46 µM | outcome [6] | outcome [7] | outcome [8] | outcome [9] | outcome [10] | outcome [11] | outcome [12] | Potency [4] | outcome [13] | outcome [14] | outcome [15] | outcome [16] | outcome [17] | outcome [18] | outcome [19] | outcome [20]

O=c1onc2n1-c1cc(Br)ccc1OC2
inactive: activity, negative = inhibition [1] -16.1% | Potency [2] > 46 µM | Potency [3] > 46 µM | Potency [4]

O=c1oc(Cl)c(Cl)c2ccccc12
inactive: Potency [2] > 46 µM | Potency [3] > 46 µM | outcome [5] | Potency [4]
active: activity, negative = inhibition [1] 22.3%

O=C(N[C@@H](Cc1ccccc1)C(=O)CCl)OCc1ccccc1
inactive: Potency [2] > 46 µM | Potency [3] > 46 µM | outcome [5] | Potency [4]
active: activity, negative = inhibition [1] -59.3%

O=S(=O)(c1cccc2c(Cl)cccc12)N1CCCNCC1
inactive: activity, negative = inhibition [1] -1.55% | Potency [2] > 46 µM | Potency [3] > 46 µM | outcome [5] | Potency [4]

NCCCNCCCCNCCCN
inactive: activity, negative = inhibition [1] -4.41% | Potency [2] > 46 µM | Potency [3] > 46 µM | outcome [5] | Potency [4]

NC/C=C\C(=O)O
inactive: activity, negative = inhibition [1] 22.6% and 7.43% | Potency [2] > 46 µM | Potency [3] > 46 µM | outcome [5] | Potency [4]

C=CCn1c(=O)c2c(nc(-c3ccc(S(=O)(=O)O)cc3)n2C)n(C)c1=O
inactive: activity, negative = inhibition [1] 20.8% | Potency [2] > 46 µM | Potency [3] > 46 µM | Potency [4]

O=c1[nH]c2cc(Cl)ccc2c(O)c1-c1ccc(Oc2ccccc2)cc1
inactive: activity, negative = inhibition [1] -10.1% | Potency [2] > 46 µM | Potency [3] > 46 µM | Potency [4]

O=C(O)C1CCNCC1
inactive: activity, negative = inhibition [1] -8.76% | Potency [2] > 46 µM | Potency [3] > 46 µM | Potency [4]

[Li+]
inactive: activity, negative = inhibition [1] -7.38% | Potency [2] > 46 µM | outcome [5] | Potency [4]

CC(=O)N[C@@H](Cc1c[nH]c2ccccc12)C(=O)OCc1cc(C(F)(F)F)cc(C(F)(F)F)c1
inactive: activity, negative = inhibition [1] 1.93% | Potency [2] > 46 µM | outcome [5] | Potency [4]

N=C(N)c1ccc(N)cc1
inactive: activity, negative = inhibition [1] -11.4% | Potency [2] > 46 µM | Potency [3] > 46 µM | Potency [4]

COc1ccc(CCN(C)CCc2ccc(OC)c(OC)c2)cc1OC
inactive: activity, negative = inhibition [1] -14.4% | Potency [2] > 46 µM | outcome [5] | Potency [4]

NC(N)=NC(N)=Nc1ccccc1
inactive: activity, negative = inhibition [1] -15.1% | Potency [2] > 46 µM | outcome [5] | Potency [4]

CCCCCCCC/C=C\CCCCCCCC(=O)NCCc1ccc(O)c(O)c1
inactive: activity, negative = inhibition [1] 0.267% | Potency [2] > 46 µM | Potency [3] > 46 µM | Potency [4]

N=C(N)c1ccc(OCCCCCOc2ccc(C(=N)N)cc2)cc1 (tested in a mixture with another compound)
inactive: activity, negative = inhibition [1] -3.59% | Potency [2] > 46 µM | outcome [5] | Potency [4]

N#Cc1cc2nc(O)c(O)nc2cc1[N+](=O)[O-]
inactive: activity, negative = inhibition [1] -26.5% | Potency [2] > 46 µM | outcome [5] | Potency [4]

Cn1c(=O)[nH]c2ncn(C)c2c1=O
inactive: activity, negative = inhibition [1] 3.46% | Potency [2] > 46 µM | Potency [3] > 46 µM | Potency [4]

Cc1ccc2c(c1)C(N1CCN(C)CC1)=Nc1cccnc1N2
inactive: activity, negative = inhibition [1] 0.822% | Potency [2] > 46 µM | outcome [5] | Potency [4]

COc1ccccc1N1CCN(CCCCN2C(=O)c3ccccc3C2=O)CC1
inactive: activity, negative = inhibition [1] 19% | Potency [2] > 46 µM | outcome [5] | Potency [4]
